High-throughput results (PubChem BioAssay)
Compounds with a hit are over-represented: about 1.8% of the library has one in this group of screens.
PABP1 MLLE inh – inhibitors of PABP1 MLLE–PAM2 peptide binding, primary screen, biochemical, fluorescence polarization, FITC-PAM2, GST-MLLE | Polyadenylate-binding protein 1 (Homo sapiens), P11940 | inhibition, % at 20 µM | 360,000 tested, 0.36% active | AID 588489, 2011; in the data active means inhibition above about 35%, passing the limit was not always enough;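 further: plate controls were DMSO wells with GST-MLLE for no effect and wells lacking GST-MLLE protein for full effect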
Target sequence (P11940 whole entry, looked up): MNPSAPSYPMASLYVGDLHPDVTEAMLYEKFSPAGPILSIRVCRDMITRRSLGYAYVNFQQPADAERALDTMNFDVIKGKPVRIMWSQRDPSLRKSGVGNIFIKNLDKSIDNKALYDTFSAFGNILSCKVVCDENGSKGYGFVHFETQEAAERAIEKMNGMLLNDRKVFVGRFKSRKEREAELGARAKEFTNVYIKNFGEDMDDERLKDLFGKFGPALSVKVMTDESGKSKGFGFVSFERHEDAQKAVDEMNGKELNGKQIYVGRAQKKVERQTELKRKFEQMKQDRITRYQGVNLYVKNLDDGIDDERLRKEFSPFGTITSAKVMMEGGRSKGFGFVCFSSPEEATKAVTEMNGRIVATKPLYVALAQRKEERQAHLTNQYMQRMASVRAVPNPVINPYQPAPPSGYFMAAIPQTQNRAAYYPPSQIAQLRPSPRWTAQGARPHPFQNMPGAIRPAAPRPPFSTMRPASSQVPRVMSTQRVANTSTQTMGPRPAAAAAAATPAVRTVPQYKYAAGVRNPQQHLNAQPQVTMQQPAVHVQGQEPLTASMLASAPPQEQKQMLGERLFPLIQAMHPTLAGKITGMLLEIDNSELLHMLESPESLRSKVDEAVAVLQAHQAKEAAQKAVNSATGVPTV
PABP polyA inh – PABP poly(A) RNA binding inhibitors, primary screen, biochemical, fluorescence polarization, uHTS; Polyadenylate-binding protein 1 (Homo sapiens), P11940; calls only at 35 µM; 290,000 tested, 1% active; AID 2014, 2009;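 further: calls also rest on retests at 20 µM and on dose response follow-up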
MEX-5 binding – MEX-5 zinc finger RNA-binding disruptors – biochemical, C. elegans, fluorescence polarization, MLPCN library, primary screen | MEX-5/FITC-TCR2 RNA binding; stronger effect = lower value | Zinc finger protein mex-5 (Caenorhabditis elegans), Q9XUB2 | 300,000 tested, 0.38% active | activity score (negative = inhibition of binding), % at 10 µM;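 active means inhibition past about -25% in most replicates, and total fluorescence under double the plate's negative control median, limit read from the data; inconclusive means replicates evenly split on the limit, or fluorescence at least double controls; inactive means too little inhibition in most replicates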;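 further: 0% = DMSO and -100% = 5 µM competing unlabeled TCR2 RNA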
eIF4H inh – human eIF4H binding inhibitors, primary screen, translation initiation inhibitor project, biochemical, uHTS, fluorescence polarization; Eukaryotic translation initiation factor 4H (Homo sapiens), Q15056; eIF4H fluorescence polarization binding assay; inhibition, % at 35 µM; 290,000 tested, 0.94% active; AID 2012, 2009;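 further: calls also rest on retests at 20 µM and on dose response follow-up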
EBV gp42 block – Epstein-Barr virus gp42 inhibitors, primary screen, biochemical, uHTS, fluorescence polarization. Fluorescence polarization binding assay, mP read-out. Glycoprotein 42 (Epstein-Barr virus (strain AG876)), Q1HVG2. 220,000 tested, 0.42% active. AID 1085, 2008. inhibition, % (tested at 21.74 µM); in the data active means inhibition above about 50%
The depositor's hits bear a star; i = inactive; ? = inconclusive; . = no result shown; + = active, no number. Unless noted, how the calls were made is not given here.

SMILES | PABP1 MLLE inh | PABP polyA inh | MEX-5 binding | eIF4H inh | EBV gp42 block
COc1ccccc1NC(=O)CN1CC(=O)Nc2ccccc21 | -12 | + | . | -9 | -18
O=C(Nc1cccs1)Nc1c(F)c(F)c(F)c(F)c1F | 43* | i | -1 | 53 | -12
CCc1nc2ccc(C(=O)Nc3cc(-c4ccccc4)ccc3OC)cn2c1N(C)C(=O)c1cccc(OC)c1 | 2 | . | . | . | .
Cc1cc(C)c[n+](C2=C([O-])c3ccccc3C(=O)/C2=N\S(=O)(=O)c2cccs2)c1 | 6 | i | 2 | 25 | -4
CCn1c2ccccc2c2n[nH]c(=S)nc21 | 33 | i | 5 | -7 | .
O=C(O)c1cn[nH]c1-c1cccc([N+](=O)[O-])c1 | 10 | i | -6 | 98* | -9
Cc1csc(NC(=O)/C=C/c2ccco2)n1 | -6 | + | 2 | 82 | -11
Cc1ccc([C@@H]2C[C@H]3[C@@H](CN2S(=O)(=O)c2ccc(C)cc2)C(=O)C[C@@H](c2ccc(Cl)cc2)N3S(=O)(=O)c2ccccc2C)cc1 | 5 | . | . | . | .
COc1ccc(NC(=O)CSc2nc(O)c(Cc3ccccc3)c(=O)[nH]2)cc1 | 40* | i | 0 | 2 | -13
Nc1nc(-c2ccc(Cl)cc2)nn1C(=O)c1cccnc1 | -11 | i | -2 | -4 | 1
O=C(O)c1ccc(S(=O)(=O)/N=C2\C=C(Nc3ccccc3F)C(=O)c3ccccc32)cc1 | 26 | i | -42* | -1 | .
O=C(O)c1ccc(COc2ccccc2/C=C2/NC(=O)N(c3cccc(Cl)c3)C2=O)cc1 | -5 | + | -4 | 54* | -4
c1ccc2c(c1)oc1c(-c3cccc4nccn34)cccc12 | 11 | . | . | . | .
CCN1C(=NCCc2cccs2)N[C@@H](c2cccs2)C(C(=O)OC)=C1C | -117 | + | -2 | 0 | .
Fc1cccc(-n2c(-c3ccco3)nc3nc4ccccc4nc32)c1 | -45 | + | 3 | 57 | -28
CCOC(=O)N1CC=C2C(C#N)=C(N)C(C#N)(C#N)[C@H](c3ccsc3)[C@H]2C1 | 14 | i | ? | 54 | -14
Cc1ccc(Nc2ccc(C(F)(F)F)cc2[N+](=O)[O-])cc1 | -4 | i | -1 | -5 | -10
C=CCn1c(SCC(=O)N2CCC(C)CC2)nc2c([nH]c3ccccc32)c1=O | -8 | . | . | . | .
CC(C)c1ccc(NC(=O)C2Cc3c(-c4ccccc4Oc4ccccc4)ccnc3O2)cc1 (stereo not drawn) | 1 | . | . | . | .
O=C(/C=C/c1ccc2ccccc2n1)c1cc(Cl)ccc1O | -62 | + | 3 | 67 | 7
O=C(NNC(=S)Nc1ccc(Br)cc1Cl)c1ccncc1 | 47* | i | -1 | 16 | 4
CC(O)/C=C/c1ccc2ccccc2n1 (stereo not drawn) | 38* | i | 0 | 1 | -13
Cn1c(SCC(=O)c2ccc(O)c(O)c2)nnc1-c1ccccc1 | 9 | i | -6 | 3 | .
C/C=C/Cn1c(SCc2ccc(C)cc2)nc2c1c(=O)[nH]c(=O)n2C | 25 | i | -2 | -3 | -21
CN(C)/N=C/C=C1\CCC/C(=C/c2cccs2)C1=O | -78 | i | 1 | 23 | -65
SMILES | PABP1 MLLE inh | PABP polyA inh | MEX-5 binding | eIF4H inh | EBV gp42 block
O=C(C(=Cc1ccccc1)CN1CCCCC1)c1ccccc1 | 1 | . | . | . | .
Nc1nc2ncc(C(=O)c3cc(Cl)cc(Cl)c3O)cc2s1 | -10 | i | -14 | 89* | 32
Cc1ccc(C(=O)Nc2ccccc2N2CCCCC2)cc1 | -7 | i | -1 | -6 | .
CC[n+]1c(/C=C(\C)SC)sc2ccccc21 | 20 | i | -5 | 5 | 3
O=C1/C(=N\S(=O)(=O)c2cccs2)C([n+]2ccc(CCCc3ccccc3)cc2)=C([O-])c2ccccc21 | 8 | i | -40* | 30 | 35
Cc1cccc2c1N(C(=O)c1ccco1)C(C)(C)c1ssc(=S)c1-2 | -2 | i | -2 | 4 | -1
CCOC(=O)c1cc2c(=O)n3cccc(C)c3nc2n(C)c1=N | . | + | . | 96* | -8
CCCCN(C)C(=O)c1cccc(OC2CCN(CC(C)(C)C)CC2)c1 | -2 | i | -31* | 20 | .
N#Cc1ccccc1S(=O)(=O)N1CCN(CC(O)c2ccccc2)CC1 (stereo not drawn) | 9 | i | -1 | 7.2* | -27
COc1ccc(OC)c(C(O)c2ncc(-c3ccccc3OC)[nH]2)c1 (stereo not drawn) | -10 | . | . | . | .
COC(=O)CCCC1=CC2=CC(=O)C(C)(OC(=O)c3cccs3)C(=O)C2=CN1C1CCCC1 (stereo not drawn) | 4 | i | -3 | 12 | -8
CCCC(=O)OCCNc1cc(SCc2ccco2)c2nonc2c1[N+](=O)[O-] | 31 | + | -2 | 80* | -4
Cc1cc(NC(=O)CS(=O)c2cn(Cc3cccc(Cl)c3)c3ccccc23)no1 (stereo not drawn) | 15 | . | . | . | .
O=C(O)c1ccc(COc2ccccc2C=C2C(=O)c3ccccc3C2=O)cc1 | 13 | + | -1 | 0 | -7
Cc1cn([C@H]2C[C@H](O)[C@@H](CNC=O)O2)c(=O)[nH]c1=O | 4 | . | . | . | .
O=C(CN1CCOCC1)N/N=C/c1ccc(-c2ccc(C(=O)O)cc2)o1 | -132 | + | -4 | 25 | -79
CC(C)N1CCC(C)(C(=O)Nc2ccc(Cl)c(Cl)c2)C1 (stereo not drawn) | -32 | . | . | . | .
O=C(CSc1nc(O)c(Cc2ccccc2)c(=O)[nH]1)Nc1nnc(SCc2ccccc2)s1 | 37* | i | -4 | 1 | 2
CC(=O)c1c(COC(=O)c2ccc(C)cc2)nc2ccccc2[n+]1[O-] | -10 | i | 3 | 3 | -3
Nc1cc(Nc2ccccc2)c2nonc2c1[N+](=O)[O-] | 56* | i | -13 | -6 | .
O=C1Nc2ccc(Cl)cc2C12Nc1ccccc1-c1nnc(SCc3ccccc3F)nc1O2 (stereo not drawn) | 0 | i | -7 | 7 | 102*
CCn1c(SC(C)C(=O)O)nc2sc3c(c2c1=O)CCC3 (stereo not drawn) | -20 | i | . | 93 | 52*
CC1CN=C(NS(=O)(=O)c2ccccc2)N1 (stereo not drawn) | -1 | . | . | . | .
Cc1ccc(S(=O)(=O)Nc2ccccc2F)cc1C(=O)NNC(=O)c1ccccc1O | 3 | . | -37* | . | .
COc1ccc(CCNc2nc(C)c(C(C)=O)s2)cc1OC | 40* | i | 1 | -13 | .
COc1ccc(NC(=O)c2sc3nc(-c4cccnc4)ccc3c2N)cc1 | 86 | i | -55* | 21 | 84*
Nc1c(C(=O)Nc2ccccc2)sc2nc(-c3ccco3)ccc12 | -16 | + | -2 | 75* | -7
CC1=CC(C)C(C[N+]2(C)CCCCC2)C(C)C1 (stereo not drawn) | -118 | + | -1 | 9 | 1
